# Results filed as inconclusive are left out. A call without a number means that no potency is given here. The source made the active and inactive calls. Calls come from the whole dose curve; as a rule, active = well fitted cell-killing curve with a large enough effect in the repeat runs; inconclusive = weak or mixed curves, or effect the other way; inactive = flat fitted curve, though single readings scatter.
# Assay: qHTS RealTime-Glo MT Cell Viability Assay in HepG2 cells - 40 hour (AID 1224870); note: nearly all actives have a fitted effect of over 50% in size
# Conditions: RealTime-Glo luminescence; series mostly up to 76.8 µM
# Text: National Center for Advancing Translational Sciences [NCATS]
# NIH Chemical Genomics Center [NCGC]
# U.S. Environmental Protection Agency [EPA]
# National Institutes of Environmental Health Sciences [NIEHS]
# National Toxicology Program [NTP]
# U.S. Food and Drug Administration [FDA]
# Measure of cell viability is critical in the cell-base assay. Analysis of cell viability is necessary for the characterization of cell responses to cytotoxic drugs and environmental stress. A RealTime-Glo MT Cell Viability Assay to monitor cell viability in real time of continues cell culture during 40 hours of compound treatment was used to screen Tox21 10K library compounds in HepG2 cells. The RealTime-Glo MT Cell Viability Assay is a nonlytic, homogeneous, bioluminescent method to measure cell viability in real time using a simple, plate-based method. The assay involves adding NanoLuc luciferase and a cell-permeant prosubstrate to cells in culture. Viable cells reduce the proprietary prosubstrate to generate a substrate for NanoLuc luciferase. This substrate diffuses from cells into the surrounding culture medium, where it is rapidly used by the NanoLuc Enzyme to produce a luminescent signal. The signal correlates with the number of viable cells, making the assay well suited for cytotoxicity studies.
# Tox21 Assay Protocol Summary:
# The mixture of HepG2 cell suspension and reagents were dispensed at 600cells/6 ul/well in 1536-well tissue culture treated black solid bottom plates using a Multidrop dispenser. After the assay plates were incubated at a 37 C/5% CO2 incubator for 5 hours, 23 nL of compounds dissolved in DMSO, positive and negative controls was transferred to the assay plate by a pintool work station. The plates were incubated at 37 C for 40 hours. The luminescence intensity were measured at 0h, 8h, 16h, 24h, 32h and 40h time points using ViewLux plate reader during compound treatment.
# Potency is the fitted concentration of half-maximal effect.
row,SMILES,Potency
1,C[C@H]1CNCCc2ccc(Cl)cc21,inactive
2,C=CCCl,inactive
3,CC(C)(C)C(O)C(Oc1ccc(Cl)cc1)n1cncn1 (stereo not given),inactive
4,C/C=C/C=O,inactive
5,ClCC(Br)CBr (stereo not given),inactive
6,NCCCNCCCN,inactive
7,NC(=O)CI,6.22 µM (active)
8,O=C1C(Cl)C(CCl)CN1c1cccc(C(F)(F)F)c1 (stereo not given),inactive
9,CC(=O)c1cc2c(cc1C)C(C)(C)C(C)CC2(C)C (stereo not given),inactive
10,CCOP(=O)(OCC)SCCSCC,inactive
11,CCCCCCCCCC(=O)O[C@H]1CC[C@H]2[C@@H]3CCC4=CC(=O)CC[C@@H]4[C@H]3CC[C@]12C,inactive
12,N#C/C(N)=C(/N)C#N,inactive
13,O=NN1CCNCC1,inactive
14,O=C(O)COc1ccc(Cl)cc1,inactive
15,Brc1ccc(Oc2ccccc2)cc1,inactive
16,CCCCN(N=O)C(=N)N[N+](=O)[O-],inactive
17,CC(=O)NC1CCSC1=O (stereo not given),inactive
18,CCCC(=O)Cl,inactive
19,BrCC(Br)C1CCC(Br)C(Br)C1 (stereo not given),inactive
20,C=CCC1([C@H](C)CCC)C(=O)NC(=O)NC1=O,inactive

row,SMILES,Potency
1,COC(=O)C(Cl)C(=O)OC,inactive
2,C=CC(=O)NCNC(=O)C=C,inactive
3,O=C1C(=O)c2cccc3cccc1c23,17.4 µM (active)
4,O=C(C(Cl)(Cl)Cl)C(Cl)(Cl)Cl,inactive
5,CCOP(O)OCC,inactive
6,CC(Cl)Cl,inactive
7,CN1[C@@H]2CC[C@H]1CC(OC(=O)c1cc(Cl)cc(Cl)c1)C2 (stereo not given in full),inactive
8,O=C(O)c1ccccc1C(=O)Nc1cccc2ccccc12,inactive
9,BrCCCCBr,inactive
10,O=C(N[C@H](c1ccccc1)[C@@H]1CN2CCC1CC2)c1c(Cl)ccc(C(F)(F)F)c1Cl,inactive
11,COC(N)=O,inactive
12,CCC(COC(=O)c1cc(OC)c(OC)c(OC)c1)(c1ccccc1)N(C)C (stereo not given),inactive
13,CCC(Cl)CCl (stereo not given),inactive
14,CCc1ccc(C(=O)NN(C(=O)c2cc(C)cc(C)c2)C(C)(C)C)cc1,inactive
15,Sc1ccccc1Cl,inactive
16,CCCCN=C=O,inactive
17,O=C=Nc1ccc(Cl)cc1,inactive
18,C[C@@H]1CC[C@H]2[C@@H](C)C(=O)O[C@@H]3O[C@@]4(C)CC[C@@H]1[C@]32OO4,inactive
19,ClCCCCBr,inactive
20,Cl/C=C\C[N+]12CN3CN(CN(C3)C1)C2,inactive
